We go through 10 compounds from PubChem BioAssay.

A short description of test [1]: resazurin metabolic signal in HepG2 cells – cell-based, resazurin fluorescence, 24 h, PK04 Diversity Set, profiling panel (AID 1172). Conditions: HepG2 viability, higher = more signal. In general terms: Resazurin is reduced to fluorescent resorufin, in cell work by metabolically active cells.
The nature of test [2]: budding yeast growth changes without added modifier – OD600, strain BY4716, 24 h, basal condition, primary screen (AID 1173). The settings on record: S. cerevisiae BY4716 growth, OD600, 24 h; higher = more signal, called active from +8 up or from −8 down.
Test [3] can be described thus: viability profiling in MM1S myeloma cells – cell-based, resazurin fluorescence, basal, 24 h, PK04 Diversity Set, profiling panel (AID 1174).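 Also: MM1S multiple myeloma cell line.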 The settings on record: higher = more signal, called active from +8 up or from −8 down.
Test [4] deals with Dihydroorotate dehydrogenase (quinone), mitochondrial (Plasmodium falciparum (isolate 3D7)) (UniProt Q08210). As to the kind of experiment: inhibition of P. falciparum DHODH – biochemical, C-terminal His tag, absorbance 600 nm, primary screen (AID 1175).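 Also: recombinant parasite enzyme with a five histidine tag at its C terminus.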 The settings on record: PfDHODH enzyme, DCIP absorbance 600 nm; higher = more signal, called active from +8 up or from −8 down.
Sequence of Dihydroorotate dehydrogenase (quinone), mitochondrial (Plasmodium falciparum (isolate 3D7)) (Q08210 whole entry, looked up): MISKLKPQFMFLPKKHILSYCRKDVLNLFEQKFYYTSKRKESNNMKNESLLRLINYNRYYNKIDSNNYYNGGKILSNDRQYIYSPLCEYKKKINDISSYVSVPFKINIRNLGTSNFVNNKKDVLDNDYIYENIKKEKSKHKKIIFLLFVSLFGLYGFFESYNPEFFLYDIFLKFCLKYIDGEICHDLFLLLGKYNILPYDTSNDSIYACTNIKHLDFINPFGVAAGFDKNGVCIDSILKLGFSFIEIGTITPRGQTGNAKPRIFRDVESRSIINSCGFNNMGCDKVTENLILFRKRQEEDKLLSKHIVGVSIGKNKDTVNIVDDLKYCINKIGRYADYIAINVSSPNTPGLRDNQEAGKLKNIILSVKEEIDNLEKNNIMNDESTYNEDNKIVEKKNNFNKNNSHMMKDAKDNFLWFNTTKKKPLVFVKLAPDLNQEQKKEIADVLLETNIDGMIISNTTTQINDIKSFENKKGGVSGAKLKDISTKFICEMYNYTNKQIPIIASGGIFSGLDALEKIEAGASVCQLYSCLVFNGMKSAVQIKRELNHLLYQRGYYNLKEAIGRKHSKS

Test [5] can be described thus: inhibition of PAO1 biofilm formation – strain PAO1, LB-PBS medium, absorbance 600 nm, primary screen (AID 1176). The settings on record: P. aeruginosa PAO1 growth/biofilm, A600, 12 h; higher = more signal.
A short description of test [6]: growth modulation of vineyard yeast isolate – strain RM11-1a, OD600, basal, 24 h, primary screen (AID 1177).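 Also: cultures grown under basal conditions with no added stressor.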 Conditions: S. cerevisiae RM11-1a growth, OD600, 24 h; higher = more signal, called active from +8 up or from −8 down.
The nature of test [7]: growth of efflux-deficient E. coli DRC39 – strain DRC39, OD650, 24 h, E. coli filamentation inducers, primary screen (AID 1178).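 Also: growth measured as culture turbidity by optical density at 650 nm.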 Conditions: E. coli DRC39 acrAB, higher = more signal, called active from +8 up or from −8 down.
Test [8] in a line: growth of efflux-deficient E. coli DRC39 – strain DRC39, OD650, 48 h, E. coli filamentation inducers, primary screen (AID 1179).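 Also: screen aims at cell division blockers that make cells filament.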 The settings on record: E. coli DRC39 delta-acrAB growth, higher = more signal, called active from +8 up or from −8 down.
Test [9] in a line: viability profiling in RPMI8226 myeloma cells – cell-based, resazurin fluorescence, basal, 24 h, PK04 Diversity Set, profiling panel (AID 1180).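 Also: RPMI8826 multiple myeloma cell line at 5000 cells per well.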 The settings on record: higher = more signal.
In test [10] the target is E3 ubiquitin-protein ligase XIAP (Homo sapiens) (UniProt P98170). The test can be described thus: small molecules binding XIAP protein – biophysical, small-molecule microarray, fluorescence 635 nm, primary screen (AID 1181).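 Also: score merges 667 nm emission and signal to noise over triplicate slides.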 The settings on record: higher = more signal.
Sequence of E3 ubiquitin-protein ligase XIAP (Homo sapiens) (P98170 whole entry, looked up, the tested form may be a part): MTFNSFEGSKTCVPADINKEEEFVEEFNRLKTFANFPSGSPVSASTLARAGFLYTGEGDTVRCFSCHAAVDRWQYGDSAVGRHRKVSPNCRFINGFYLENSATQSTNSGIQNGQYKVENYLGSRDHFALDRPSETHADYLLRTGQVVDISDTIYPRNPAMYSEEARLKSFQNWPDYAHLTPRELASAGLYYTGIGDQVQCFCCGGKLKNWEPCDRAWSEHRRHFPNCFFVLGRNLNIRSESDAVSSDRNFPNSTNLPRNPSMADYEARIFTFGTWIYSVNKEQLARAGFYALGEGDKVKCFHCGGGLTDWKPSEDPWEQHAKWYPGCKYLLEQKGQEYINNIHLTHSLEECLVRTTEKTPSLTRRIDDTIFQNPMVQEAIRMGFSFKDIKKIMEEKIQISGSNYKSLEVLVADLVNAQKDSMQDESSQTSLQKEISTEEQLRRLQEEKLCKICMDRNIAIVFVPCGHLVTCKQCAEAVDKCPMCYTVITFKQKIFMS
In test [11] the test system is XIP peptide (Xip251-270) binding. The test can be described thus: XIP fragment 251-270 binding compounds – biochemical, small-molecule microarray, fluorescence 635/667 nm, 0.1 µg/mL protein, primary screen (AID 1182). Conditions: fluorescent protein binding, 635 nm, higher = more signal, called active from +8 up or from −8 down.
Test [12] has as its system XIP peptide (Xip251-270). The test can be described thus: compounds binding XIP fragment 251-270 – biochemical, small-molecule microarray, fluorescence 635/667 nm, 0.5 µg/mL protein, primary screen (AID 1183). The settings on record: fluorescence 635 nm, higher = more signal.
A short description of test [13]: blood-stage malaria parasite viability loss – strain 3D7, DAPI fluorescence, 100 nL, primary screen (AID 1184).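 Also: parasites grown inside human red blood cells in medium with human serum.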 The settings on record: P. falciparum 3D7 growth, 3 d, higher = more signal.
The target in test [14] is Homeobox protein Hox-A13 (Mus musculus) (UniProt Q62424). As to the kind of experiment: disruptors of Hoxa13 oligonucleotide interaction – biochemical, fluorescence polarization, labeled oligonucleotide, primary screen (AID 1185). The settings on record: Hoxa13:DNA binding, 15 min, higher = more signal, called active from +8 up or from −8 down.
Sequence of Homeobox protein Hox-A13 (Mus musculus) (Q62424 whole entry, looked up): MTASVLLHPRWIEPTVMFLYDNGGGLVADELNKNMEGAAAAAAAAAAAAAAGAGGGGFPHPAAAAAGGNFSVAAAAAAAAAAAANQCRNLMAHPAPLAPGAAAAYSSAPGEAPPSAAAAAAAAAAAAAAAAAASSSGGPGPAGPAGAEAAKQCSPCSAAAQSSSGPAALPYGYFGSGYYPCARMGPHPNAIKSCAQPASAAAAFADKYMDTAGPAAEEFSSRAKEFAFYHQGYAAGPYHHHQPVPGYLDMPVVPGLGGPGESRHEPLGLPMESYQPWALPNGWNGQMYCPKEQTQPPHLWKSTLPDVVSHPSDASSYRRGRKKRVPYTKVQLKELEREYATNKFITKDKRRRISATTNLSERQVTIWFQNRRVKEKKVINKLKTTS
Test [15] is described as follows: blockers of DNA damage checkpoint Chk1 activation – imaging, HeLa, hydroxyurea, phospho-Chk1 antibody, percent positive cells, primary screen (AID 1186). Conditions: hydroxyurea-induced phospho-Chk1 immunofluorescence imaging, higher = more signal.
Test [16] in a line: blockers of DNA damage checkpoint Chk1 activation – imaging, HeLa, hydroxyurea, phospho-Chk1 nuclear intensity, primary screen (AID 1187). The settings on record: hydroxyurea-induced phospho-Chk1 immunofluorescence imaging, higher = more signal.

Active and inactive are the calls of the source. Unless noted, no rule for the calls is given here.

For the compound `COCCCNC(=O)[C@@]1(Sc2ccc(C)cc2)CC(=O)N(Cc2ccccc2C(F)(F)F)[C@@H]1c1ccc(CO)cc1I`, the z-score in [1] is -1.07; in [2], -2.19 (inactive); in [3], -2.56 (inactive); in test [5], 0.0993 (inactive); in test [6] it was -1.2 (inactive); in test [7] it was -0.473 (inactive). Moreover, the z-score in test [8] is 0.0799 (inactive); in test [9], -2.75; in test [13] it was -0.284; in [14], -2.03 (inactive); in test [15], 0.26 (inactive); in [16], 0.204 (inactive). Also, the composite z-score in [4] was 0.0681 (inactive); in test [10], 0.419; in test [11] it was 0.814 (inactive); in [12], -0.251.

For `COc1ccc([Si](C)(C)[C@H]2[C@H](CC(=O)N3Cc4ccccc4C[C@H]3CO)O[C@@]3(C(=O)N(C)c4c(Br)cc(C)cc43)[C@@H]2C)cc1`, the z-score in [1] was -4.15; in test [2], 0.915 (inactive); in test [3], -6.33 (inactive); in test [5] it was 1.72 (inactive); in [6] it was 3.17 (inactive); in [7], -0.652 (inactive). In addition, the z-score is -0.984 (inactive) in [8]; -6.22 in [9]; -2.61 in [13]; -4.14 (inactive) in test [14]; 0.18 (inactive) in [15]; -0.569 (inactive) in [16]. For the same compound, the composite z-score in [4] was 0.973 (inactive); in [10] it was -0.134; in test [11], 0.0621 (inactive); in test [12], 0.445.

`COc1ccc([Si](C)(C)[C@@H]2[C@@H](CC(=O)N3Cc4ccccc4C[C@H]3CO)O[C@]3(C(=O)N(Cc4cccc(N5CCOC5=O)c4)c4ccccc43)[C@H]2C)cc1`: the z-score was -1.02 in test [1]; -0.238 (inactive) in [2]; -2.17 (inactive) in test [3]; 0.79 (inactive) in test [5]; 1.64 (inactive) in test [6]; -0.742 (inactive) in test [7]. Also, the z-score was -0.655 (inactive) in test [8]; -2.05 in test [9]; -2.83 in [13]; -2.49 (inactive) in test [14]; -0.34 (inactive) in test [15]; -0.695 (inactive) in test [16]. Further, the composite z-score in [4] is 0.314 (inactive); in test [10], -0.13; in test [11], 0.0848 (inactive); in test [12], 0.672.

For the compound `C=CCC(OC(C)=O)[C@@H]1[C@@H](N(Cc2cccc3ccccc23)C(=O)Cc2ccc(OC)cc2)c2cc(OCCCO)ccc2N1C(=O)c1ccc2ccccc2c1` (stereo not given in full), the z-score was 0.74 in test [1]; -1.57 (inactive) in test [2]; 0.435 (inactive) in test [3]; -0.37 (inactive) in [5]; -0.958 (inactive) in test [6]; 1.22 (inactive) in [7]. In addition, the z-score in test [8] was 0.56 (inactive); in test [9], 1.17; in [13], -2.64; in test [14], -2.33 (inactive); in [15], -0.325 (inactive); in test [16], -0.0189 (inactive). In addition, the composite z-score was -0.775 (inactive) in [4], -0.123 in [10], -0.129 (inactive) in test [11] and 0.174 in test [12].

Regarding `Cc1ccc(N2C(=O)c3ccccc3[C@](C)(C(=O)NCCCN(C)C)[C@@H]2c2ccc(CO)cc2)nc1`, the z-score in test [1] was 0.218; in [2] it was -0.742 (inactive); in [3] it was -0.296 (inactive); in test [5], 0.084 (inactive); in test [6], -0.764 (inactive); in test [7], -0.0003 (inactive). Besides, the z-score was -0.575 (inactive) in test [8]; -0.0858 in [9]; 0.165 in [13]; -2.55 (inactive) in [14]; -0.229 (inactive) in test [15]; -0.321 (inactive) in test [16]. The composite z-score in test [4] was 0.0135 (inactive); in test [10] it was -0.158; in test [11] it was 0.0854 (inactive); in test [12], -0.495.

Consider `CC1CC/C=C\[C@H]2OC34C=CCN(CCN5CCOCC5)C(=O)[C@H]3N(CCCO)C(=O)[C@@H]4C2C(=O)O1` (stereo not given in full), for which the z-score is -0.505 in [1]; 0.356 (inactive) in test [2]; -0.431 (inactive) in test [3]; 0.233 (inactive) in test [5]; 0.296 (inactive) in [6]; -0.47 (inactive) in test [7]. Further, the z-score was -0.496 (inactive) in [8]; -0.479 in test [9]; -0.246 in [13]; -6.46 (inactive) in test [14]; 0.58 (inactive) in test [15]; 0.667 (inactive) in test [16]. In addition, the composite z-score in [4] was 0.199 (inactive); in test [10] it was 0.158; in [11] it was 0.537 (inactive); in [12], -0.868.

On to `COc1cc(C(O)C2C=CC3C(=O)N(c4ccccc4)C(=O)C3N2Nc2ccccc2)cc(OC)c1OC` (stereo not given), for which the z-score in test [1] was -0.945; in [2] it was -7.58 (inactive); in [3], -0.191 (inactive); in test [5] it was 1.11 (inactive); in test [6], 0.499 (inactive); in [7], -0.393 (inactive). Moreover, the z-score is -0.433 (inactive) in [8]; -0.977 in [9]; 0.808 in [13]; -3.96 (inactive) in [14]; -0.153 (inactive) in test [15]; -0.522 (inactive) in test [16]. Besides, the composite z-score in test [4] is 0.484 (inactive); in test [10] it was 0.0845; in [11] it was 1.1 (inactive); in test [12] it was 0.746.

In the case of `C=C(CCCC)/C(=C/C[C@H](OC(C)=O)c1cccc(OCCO)c1)c1cnc2ccccc2c1`, the z-score is 0.209 in test [1]; 1.13 (inactive) in test [2]; -0.117 (inactive) in [3]; -0.693 (inactive) in test [5]; 1.75 (inactive) in test [6]; 0.5 (inactive) in test [7]. In addition, the z-score in test [8] was 0.211 (inactive); in test [9] it was 0.814; in test [13], -2.57; in test [14], -4.01 (inactive); in [15], -0.549 (inactive); in test [16], -0.761 (inactive). Moreover, the composite z-score in test [4] is -3.15 (inactive); in test [10] it was -0.0448; in [11] it was -0.0697 (inactive); in test [12], 0.0014.

With `O=C1[C@@H]2[C@@H](CC(COc3ccccc3)=C([C@H](O)CCc3ccccc3)[C@@H]2CO)C(=O)N1Cc1ccccc1`, the z-score in test [1] was -1.38; in test [2] it was -0.0733 (inactive); in test [3] it was -0.577 (inactive); in [5], 0.258 (inactive); in test [6], 1.47 (inactive); in test [7], 0.372 (inactive). The z-score in test [8] was 0.203 (inactive); in test [9], -0.664; in [13], -0.0811; in [14] it was -6.92 (inactive); in [15], -0.556 (inactive); in test [16] it was -0.945 (inactive). For the same compound, the composite z-score in test [4] is -2.37 (inactive); in test [10], 0.15; in test [11] it was -0.268 (inactive); in test [12], 0.73.

For the compound `COCCCN1C(=O)[C@@]2(c3ccc([N+](=O)[O-])cc3)CC(=O)N(CC34CC5CC(CC(C5)C3)C4)[C@@H]2c2ccc(CO)cc21`, the z-score in [1] is -0.35; in test [2], 1.09 (inactive); in [3], -0.566 (inactive); in test [5], 0.792 (inactive); in [6] it was 0.0202 (inactive); in test [7] it was 0.2 (inactive). In addition, the z-score in test [8] is 0.334 (inactive); in test [9], -0.79; in test [13], -0.243; in test [14], -0.113 (inactive); in test [15] it was -0.313 (inactive); in test [16] it was -0.793 (inactive). The composite z-score is -6.02 (inactive) in test [4], 0.113 in test [10], 0.264 (inactive) in test [11] and 0.578 in test [12].
